Results from PubChem BioAssay (Tox21).
Results filed as inconclusive are left out. Active and inactive are the calls of the source. Unless noted, calls come from the whole dose curve; as a rule, active = well fitted curve in the direction sought with a large enough effect in the repeat runs; inconclusive = weak or mixed curves; inactive = no such curve, though single readings can be large; an effect the other way counts as inactive or inconclusive.

What was measured:
[1] = qHTS assay to identify small molecule antagonists of the estrogen related receptor (ERR) signaling pathway from Tox21 library - cell viability counter screen (AID 1224834); note: nearly all actives have a fitted effect of over 30% in size
Outline: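 Counter screen run in ERR cells (2,000 cells/well): cells pre-incubated 6 h, then treated with compounds for 17.5 h at 37 C. Fluorescence was read 30 min after CellTiter-Fluor addition.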

[2] = target: Luciferin 4-monooxygenase (Photinus pyralis) (UniProt P08659); assay: qHTS assay to identify small molecule inhibitors of firefly luciferase (AID 1224835); note: nearly all actives have a fitted effect of over 25% in size
Chain of Luciferin 4-monooxygenase (Photinus pyralis) (P08659 whole entry, looked up): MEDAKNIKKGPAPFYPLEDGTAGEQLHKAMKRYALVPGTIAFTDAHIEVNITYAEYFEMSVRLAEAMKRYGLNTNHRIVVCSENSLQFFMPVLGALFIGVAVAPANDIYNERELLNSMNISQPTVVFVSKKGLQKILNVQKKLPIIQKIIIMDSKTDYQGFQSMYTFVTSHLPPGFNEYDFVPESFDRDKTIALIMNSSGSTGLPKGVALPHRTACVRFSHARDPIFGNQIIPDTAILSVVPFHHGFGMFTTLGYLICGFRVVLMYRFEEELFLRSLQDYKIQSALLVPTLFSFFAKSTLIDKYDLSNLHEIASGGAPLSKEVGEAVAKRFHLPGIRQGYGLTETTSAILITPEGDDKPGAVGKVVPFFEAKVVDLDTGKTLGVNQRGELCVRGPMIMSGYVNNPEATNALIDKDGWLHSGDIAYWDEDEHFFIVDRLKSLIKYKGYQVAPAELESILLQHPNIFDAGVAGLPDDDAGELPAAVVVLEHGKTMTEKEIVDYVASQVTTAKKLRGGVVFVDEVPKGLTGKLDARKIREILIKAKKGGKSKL
Outline: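 Inhibition of purified Photinus luciferase is measured by luminescence. Substrate levels (D-luciferin, ATP) sit at their KM values. Each compound is tested in a concentration series.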

[3] = qHTS assay to identify small molecule agonists of the constitutive androstane receptor (CAR) signaling pathway - cell viability counter screen (AID 1224836); note: nearly all actives have a fitted effect of over 45% in size
Outline: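 HepG2 cells stably carrying hCAR and a CYP2B6-2.2kb reporter were plated 4 h, then given compounds at 15 concentrations plus PK11195 (final 0.75 uM). After 23 h at 37 C, viability was read by CellTiter-Fluor fluorescence.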

[4] = qHTS assay to identify small molecule antagonists of the constitutive androstane receptor (CAR) signaling pathway - cell viability counter screen (AID 1224837); note: nearly all actives have a fitted effect of over 45% in size
Outline: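 CITCO at 50 nM final was added alongside compounds (15 concentrations) to double-stable hCAR/CYP2B6-2.2kb HepG2 cells. Following 23 hr at 37 C, cell viability was quantified by CellTiter-Fluor fluorescence intensity.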

[5] = target: Nuclear receptor subfamily 1 group I member 3 (Homo sapiens) (UniProt Q14994); assay: qHTS assay to identify small molecule antagonists of the constitutive androstane receptor (CAR) signaling pathway (AID 1224838); note: nearly all actives have a fitted effect of over 40% in size
Chain of Nuclear receptor subfamily 1 group I member 3 (Homo sapiens) (Q14994 whole entry, looked up): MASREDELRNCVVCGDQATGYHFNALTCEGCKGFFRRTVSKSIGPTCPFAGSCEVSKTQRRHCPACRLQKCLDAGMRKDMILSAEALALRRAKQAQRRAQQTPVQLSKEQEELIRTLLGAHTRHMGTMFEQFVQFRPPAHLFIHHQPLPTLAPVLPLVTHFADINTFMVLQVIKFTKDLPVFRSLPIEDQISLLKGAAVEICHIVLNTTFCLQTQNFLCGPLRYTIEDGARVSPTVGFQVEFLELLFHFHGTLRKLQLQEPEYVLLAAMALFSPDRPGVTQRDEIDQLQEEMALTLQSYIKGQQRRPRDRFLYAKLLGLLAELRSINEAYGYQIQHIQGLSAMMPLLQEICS
Outline: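 Inhibition of CITCO-driven (50 nM final) CYP2B6 reporter expression is measured in HepG2 cells stably carrying hCAR. Fifteen compound concentrations are applied for 24 h at 37 C, followed by luciferase luminescence.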

[6] = target: Nuclear receptor subfamily 1 group I member 3 (Homo sapiens) (UniProt Q14994); assay: qHTS assay to identify small molecule agonists of the constitutive androstane receptor (CAR) signaling pathway (AID 1224839); note: nearly all actives have a fitted effect of over 15% in size
Outline: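 HepG2 cells stably expressing hCAR and a CYP2B6-2.2kb luciferase reporter were treated with compounds at 15 concentrations plus 0.75 uM PK11195 (final) for 24 h at 37 C; luminescence was read after ONE-Glo addition.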

[7] = qHTS assay to identify small molecule antagonists of the estrogen related receptor signaling pathway with the pleiotropic PPARgamma coactivator (PGC) from Tox21 10K library - cell viability counter screen (AID 1224840; active = well fitted cell-killing curve with a large enough effect in the repeat runs, not every such curve was filed as active; note: nearly all actives have a fitted effect of over 40% in size)
Outline: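 Readout: fluorescence intensity from CellTiter-Fluor after 30 min at 37 C/5% CO2. Preceded by 17.5 h treatment of PGC/ERR cells with DMSO-dissolved compounds, added 6 h post-seeding.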

[8] = qHTS assay to identify small molecule antagonists of the estrogen related receptor signaling pathway with the pleiotropic PPARgamma coactivator (PGC) from Tox21 10K library (AID 1224841; call rule not given here; note: actives are mostly falling curves and most rising ones were filed inactive; nearly all actives have a fitted effect of over 50% in size)
Outline: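 One-Glo luminescence, measured after half an hour at room temperature, quantified reporter output of PGC/ERR cells. These had been plated at 2,000 per well, incubated 6 h, dosed with compounds in DMSO, then kept 18 h at 37 C.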

[9] = qHTS assay to identify small molecule agonists of the estrogen related receptor signaling pathway with the pleiotropic PPARgamma coactivator (PGC) from Tox21 10K library (AID 1224842); note: nearly all actives have a fitted effect of over 15% in size
Outline: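 Luminescence from One-Glo (30 min, room temperature) measured after PGC/ERR cells had 18 h at 37 C with pinned compound (23 nL in DMSO). Cells had been seeded at 2,000 per well and pre-incubated 6 h.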

[10] = qHTS assay to identify small molecule agonists of the hypoxia (HIF-1) signaling pathway - cell viability counter screen (AID 1224844; calls by dose curve; note: nearly all actives have a fitted effect of over 50% in size)
Outline: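 In this counter screen, HRE-bla ME-180 cell viability after 17 hrs of compound exposure at 37C was read by CellTiter-Glo luminescence, multiplexed with the beta-lactamase reporter measurement.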

[11] = qHTS assay to identify small molecule agonists of H2AX (AID 1224845; active = well fitted activation curve with a large enough effect in the signal ratio in the repeat runs, not every such curve was filed as active; the % refers to the signal ratio)
Outline: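 Phospho-H2AX Ser139 measured by HTRF (ex 320 nm; em 665 and 620 nm) after 24 hr antibody incubation. Compounds, 15 concentrations, 0.76% DMSO, were applied to CHO-K1 cells for 3hr at 37C before lysis.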

[12] = qHTS assay to identify small molecule agonists of the hypoxia (HIF-1) signaling pathway (AID 1224846; active = well fitted activation curve with a large enough effect in the signal ratio in the repeat runs, not every such curve was filed as active; the % refers to the signal ratio)
Outline: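 ME-180 HRE-bla reporter cells; compounds in DMSO, 17 h at 37C; read-out beta-lactamase via CCF4-AM FRET.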

[13] = qHTS assay to identify small molecule agonists of H2AX - cell viability counter screen (AID 1224847; calls by dose curve; note: top concentration of the series differs between compounds; nearly all actives have a fitted effect of over 30% in size)
Outline: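 Wild-type CHO-K1 cells (10% FBS medium) were plated overnight at 37C, exposed to compounds at 15 concentrations for 3 hr at 37C (0.76% DMSO final), and viability was read as CellTiter-Glo luminescence after 30 min at room temperature.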

[14] = qHTS assay to identify small molecule antagonists of the estrogen related receptor (ERR) signaling pathway from Tox21 library (AID 1224848); note: nearly all actives have a fitted effect of over 50% in size
Outline: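 Luciferase luminescence (ONE-Glo, 30 min room temperature) was the read-out. Cells of the NTP-supplied ERR line, 2,000 per well, were given 6 h at 37 C before compound addition in DMSO and 18 h exposure at 37 C.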

[15] = qHTS assay to identify small molecule agonists of the estrogen related receptor (ERR) signaling pathway from Tox21 library (AID 1224849; calls by dose curve; note: nearly all actives have a fitted effect of over 15% in size); settings: ERR reporter cell line, ONE-Glo luciferase, 18 h; at 92.4 µM (top of the series) unless noted
Outline: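 Luciferase activity in ERR pathway reporter cells served as the agonist readout; exposure lasted 18 h at 37 C, with ONE-Glo detection after 30 min at room temperature.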

[16] = qHTS RealTime-Glo MT Cell Viability Assay in HepG2 cells - 24 hour (AID 1224867); note: nearly all actives have a fitted effect of over 50% in size
Outline: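 Luminescence read-out: viable HepG2 cells reduce a prosubstrate to a NanoLuc substrate, giving a signal proportional to live cell number. Reads taken at 0, 8, 16, 24, 32 and 40 h of compound exposure at 37 C.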

[17] = qHTS RealTime-Glo MT Cell Viability Assay in HEK293 cells - 32 hour (AID 1224868)
Outline: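 Nonlytic real-time viability readout: viable cells convert prosubstrate to NanoLuc substrate, giving luminescence proportional to live cell number. HEK293, 600 cells/well, compound added after 5 h, continuous culture at 37 C.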

[18] = A CellTox Green Cytotoxicity Assay to monitor cytotoxicity in HEK293 cells - 0 hour (AID 1224869); note: nearly all actives have a fitted effect of over 50% in size
Outline: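 Real-time, in one plate: 600 HEK293 cells/well with dead-cell DNA dye, pinned compound after 5 h, 37 C incubation over 40 h; viable cells give no appreciable fluorescence.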

[19] = target: Thyrotropin receptor (Homo sapiens) (UniProt P16473); assay: qHTS assay to identify small molecule agonists of the thyroid stimulating hormone receptor (TSHR) signaling pathway (AID 1224843; calls by dose curve; note: nearly all actives have a fitted effect of over 45% in size)
Chain of Thyrotropin receptor (Homo sapiens) (P16473 whole entry, looked up): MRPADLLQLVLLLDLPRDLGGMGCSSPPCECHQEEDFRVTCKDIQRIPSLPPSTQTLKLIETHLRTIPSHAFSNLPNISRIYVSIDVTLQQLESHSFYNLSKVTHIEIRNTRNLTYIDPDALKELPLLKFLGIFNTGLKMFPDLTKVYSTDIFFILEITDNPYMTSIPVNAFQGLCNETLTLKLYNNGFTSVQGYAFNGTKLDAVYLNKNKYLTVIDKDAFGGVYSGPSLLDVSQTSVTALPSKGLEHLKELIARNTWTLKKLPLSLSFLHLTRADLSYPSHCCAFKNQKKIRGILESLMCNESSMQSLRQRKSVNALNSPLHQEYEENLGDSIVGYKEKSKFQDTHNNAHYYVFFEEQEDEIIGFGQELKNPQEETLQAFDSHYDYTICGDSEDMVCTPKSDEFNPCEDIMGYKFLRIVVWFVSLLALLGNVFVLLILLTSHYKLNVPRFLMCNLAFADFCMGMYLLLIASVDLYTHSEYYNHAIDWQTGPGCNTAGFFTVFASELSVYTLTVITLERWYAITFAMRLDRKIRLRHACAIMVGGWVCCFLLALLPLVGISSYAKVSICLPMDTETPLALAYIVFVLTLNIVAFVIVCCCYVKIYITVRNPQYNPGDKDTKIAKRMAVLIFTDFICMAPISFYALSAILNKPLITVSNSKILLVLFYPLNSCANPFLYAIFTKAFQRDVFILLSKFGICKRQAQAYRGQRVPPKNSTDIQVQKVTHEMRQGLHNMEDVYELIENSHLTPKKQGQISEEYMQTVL
Outline: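 Agonist activity read as cAMP rise via d2/cryptate HTRF competition, 1 h room-temperature detection, in HEK293 cells expressing TSHR. Fifteen-point titrations, each run in triplicate, with a 30 min room-temperature incubation beforehand.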

[20] = qHTS assay to identify small molecule agonists of the estrogen related receptor signaling pathway with the pleiotropic PPARgamma coactivator (PGC) (AID 1224823)
Outline: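 Compounds dissolved in DMSO are added by pin tool to PGC/ERR cells that have settled for 6 h, and incubation continues 18 h at 37 C. Reporter output is measured as One-Glo luminescence.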
% is set by controls: 0 for no effect and ±100 for the full control effect.

CCCOC(OCCC)OCCC
inactive: Potency [1] | Potency [2] | Potency [3] | Potency [4] | outcome [5] | Potency [6] | outcome [7] | Potency [8] | outcome [9] | outcome [10] | outcome [11] | outcome [12] | Potency [13] | Potency [14] | activity change, positive = activation [15] 4.24% | outcome [16] | Potency [17] | outcome [18]

C[Si](C)=O
inactive: viability change, negative = cytotoxic [1] 2.07% [at 8.39 µM] | activity change, negative = inhibition [2] 5.26% [at 10.5 µM] | viability change, negative = cytotoxic [3] 2.34% [at 8.39 µM] | activity change, negative = cytotoxicity [4] 1.39% [at 8.39 µM] | activity, negative = inhibition [5] -3.72% [at 8.39 µM] | activation [6] -0.11% [at 8.39 µM] | viability change, negative = cytotoxic [7] 10.2% [at 8.39 µM] | activity, negative = inhibition [8] -4.65% [at 8.39 µM] | activation [9] -1.46% [at 8.39 µM] | activation [19] 1.85% [at 8.39 µM] | activity change, negative = cytotoxicity [10] 3.37% [at 6.97 µM] | activation (H2AX phosphorylation) [11] -1.6% [at 14 µM] | activation [12] -1.19% [at 7.01 µM] | activity change, negative = cytotoxicity [13] -6.59% [at 14 µM] | activity, negative = inhibition [14] 1.05% [at 8.39 µM] | activity change, positive = activation [15] 0.654% [at 8.39 µM] | activity change, negative = cytotoxicity [16] 0.943% [at 6.97 µM] | activity change, negative = cytotoxic [17] 1.65% [at 6.97 µM] | cytotoxicity [18] 2.11% [at 6.97 µM]

COc1ccc(C2CNC(=O)C2)cc1OC1CCCC1 (stereo not given)
inactive: outcome [20] | Potency [2] | Potency [3] | Potency [4] | outcome [7] | Potency [8] | outcome [9] | Potency [19] | outcome [10] | outcome [11] | Potency [13] | Potency [14] | activity change, positive = activation [15] -4.57% [at 42.5 µM] | outcome [16] | Potency [17] | outcome [18]

CNC(=O)[C@H]1O[C@@H](n2cnc3c(NCc4cc(Cl)ccc4OCc4cc(C)no4)ncnc32)[C@H](O)[C@@H]1N
inactive: Potency [1] | Potency [2] | Potency [3] | Potency [4] | outcome [5] | Potency [6] | outcome [7] | Potency [8] | outcome [9] | Potency [19] | outcome [10] | outcome [11] | outcome [12] | Potency [13] | Potency [14] | activity change, positive = activation [15] -1.8% | outcome [16] | Potency [17] | outcome [18]

C[C@@H](O)[C@H]1C(=O)N2C(C(=O)O)=C(SCCN=CN)C[C@H]12
inactive: outcome [20] | Potency [1] | Potency [2] | Potency [3] | Potency [4] | outcome [5] | Potency [6] | Potency [8] | outcome [9] | Potency [19] | outcome [10] | outcome [11] | Potency [13] | Potency [14] | activity change, positive = activation [15] 5.47% [at 42.5 µM] | outcome [16] | Potency [17] | outcome [18]

NC(CO)C(=O)NNCc1ccc(O)c(O)c1O (stereo not given)
inactive: outcome [20] | Potency [1] | Potency [2] | Potency [3] | Potency [8] | outcome [9] | outcome [10] | Potency [13] | Potency [14] | activity change, positive = activation [15] 1.5% [at 42.5 µM] | outcome [16] | Potency [17] | outcome [18]

C=C(C)C(=O)OCc1ccccc1
inactive: Potency [1] | Potency [2] | Potency [3] | Potency [4] | outcome [5] | Potency [6] | outcome [7] | Potency [8] | outcome [9] | outcome [10] | outcome [11] | Potency [13] | Potency [14] | activity change, positive = activation [15] 1.9% | outcome [16] | Potency [17] | outcome [18]
